Shown are actives, neighbours in structure and some others; about 3.1% of the full set was active somewhere.
RAD54 branch: blocks human RAD54 Holliday junction branch migration. Q92698. FAM/BHQ fluorescence. inhibition, % at 10.4 µM. hit rate 0.14% among 360,000. AID 602329;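 active = mean normalized replicate activity at least 40 and at least half of replicates scoring 40 or more; inconclusive = only one of the two criteria met; inactive = mean below 40 and under half of replicates reaching 40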;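 note: 0% = median of neutral control wells and 100% = median of positive control wells; inhibitors cause a drop in the FAM fluorescence signal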
Target sequence (Q92698 whole entry, looked up): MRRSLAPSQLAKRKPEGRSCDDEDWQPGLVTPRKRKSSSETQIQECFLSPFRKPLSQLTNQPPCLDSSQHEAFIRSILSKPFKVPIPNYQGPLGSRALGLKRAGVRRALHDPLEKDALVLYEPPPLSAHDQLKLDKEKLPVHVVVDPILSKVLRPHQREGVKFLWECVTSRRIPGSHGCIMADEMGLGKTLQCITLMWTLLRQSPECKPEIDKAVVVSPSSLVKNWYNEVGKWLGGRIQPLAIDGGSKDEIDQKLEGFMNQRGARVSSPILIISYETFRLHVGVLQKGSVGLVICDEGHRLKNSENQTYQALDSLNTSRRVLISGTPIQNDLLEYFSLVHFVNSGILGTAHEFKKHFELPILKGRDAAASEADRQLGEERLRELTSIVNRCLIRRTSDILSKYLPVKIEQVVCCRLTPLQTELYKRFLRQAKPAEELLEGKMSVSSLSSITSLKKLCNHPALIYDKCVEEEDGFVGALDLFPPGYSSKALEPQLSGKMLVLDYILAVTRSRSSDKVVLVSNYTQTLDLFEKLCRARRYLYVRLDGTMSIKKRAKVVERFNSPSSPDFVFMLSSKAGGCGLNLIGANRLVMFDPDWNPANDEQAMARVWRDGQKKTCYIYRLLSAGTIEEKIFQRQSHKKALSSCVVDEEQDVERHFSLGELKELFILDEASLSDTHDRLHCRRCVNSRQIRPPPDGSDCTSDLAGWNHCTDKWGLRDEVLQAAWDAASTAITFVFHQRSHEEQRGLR
GSIS activator: GLuc luminescence reporter in INS-1E cells, primary screen for activators of glucose-dependent secretion of insulin; INS-1E GLuc reporter insulin secretion, 2-3 h; AID 743287; activation, % at 16.6 µM; hit rate 0.61% among 370,000;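 active = lowest replicate activation of at least 40%, so every replicate reaches that level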;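 note: 0% = median of neutral control wells and 100% = median of IBMX positive control wells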
AF4-AF9 inh: MLL-AF4/AF9 protein interaction inhibition. AlphaScreen, biotin-AF4 peptide binding to FLAG-AF9. inhibition, % at 10 µM. hit rate 0.47% among 350,000. AID 651704;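 active = every replicate reaching a set inhibition limit, whatever the replicate mean, cut at about 25% in these data; inconclusive = mean inhibition reaches that limit but some replicates miss it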;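 note: 0% = plate neutral control median and 100% = total signal loss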
dFosB act-1: activators of mouse delta FosB homodimer. P13346. purified delta FosB, TAMRA-CDK5 oligo fluorescence polarization; percent of positive-control signal above neutral wells. activation, % at 25 µM. hit rate 0.99% among 340,000;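 active = mean activation above about 17%, with every replicate also reaching it, limit read from the data, passing the limit was not always enough; inconclusive = only one of the two conditions met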
RAD52 inh: RAD52 (human) annealing inhibition; hit rate 0.46% among 360,000; recombinant RAD52 DNA annealing, FRET fluorescence; inhibition, % at 18.7 µM;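 active = every replicate showing at least 50% inhibition; inconclusive = mean inhibition at least 50% but not in every replicate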
DENV2 CPE: inhibitors of DENV2 cytopathic effect. DENV2-infected cells, cytopathic effect rescue, plate reader. CPE inhibition, % at 9.99 µM. hit rate 1.7% among 350,000; in the data active = CPE inhibition above about 20%, passing the limit was not always enough; inconclusive = no clear call, values can overlap the other calls; tested in BHK-21 cells;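 note: 0% = median of neutral control wells and 100% = median of positive control wells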
dFosB act-2: activators of mouse delta FosB homodimer DNA binding; purified delta FosB, TAMRA-CDK5 oligo fluorescence polarization; normalised: neutral wells 0, positive control 100; AID 588690; 2,400 tested, under 10 active; shares compounds with dFosB act-1; activation, % at 24.9 µM;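 active = highest replicate activation at or above 34% and every replicate reaching that threshold; inconclusive = meets only one of the two criteria; inactive = meets neither criterion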;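 note: higher polarization means more probe DNA bound by delta FosB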
* marks the source's active call; other numbers are inactive results; ? = inconclusive; . = not tested or not shown; ! = not active in a repeat.

SMILES | RAD54 branch | GSIS activator | AF4-AF9 inh | dFosB act-1 | RAD52 inh | DENV2 CPE | dFosB act-2
CCC(=O)Nc1ccc(C(=O)CSc2nnc(-c3ccc(NS(=O)(=O)CC)cc3)o2)cc1OC | -7 | 3 | 2 | 20* | -12 | -1 | 0
CN1[C@H](C(=O)N2CCCCC2)[C@@H](CO)[C@@H]2Cn3c(ccc(/C=C/c4ccccc4)c3=O)[C@@H]21 | -8 | -10 | -1 | . | -5 | 7 | .
CCCC#Cc1cnc2c(c1)C(=O)N([C@@H](C)CO)C[C@@H](C)[C@@H](CN(C)C(=O)C1CCCCC1)O2 | . | -11 | . | . | . | . | .
Cc1ccc(S(=O)(=O)Nc2ccc(NC(=O)Nc3ccc(F)cc3F)cc2)cc1 | 4 | -26 | . | 20* | . | . | 5
NC(=O)c1ccc(NC(=O)COC(=O)c2ccc3c(c2)OCO3)cc1 | 0 | 16 | 12 | 24* | -15 | ? | -2
CCn1c(=S)[nH]c2sc3c(c2c1=O)CCCC3 | 0 | 1 | -6 | 2 | -31 | -1 | .
COc1ccc(CCNC(=O)CCn2c(SCC#N)nc3ccccc3c2=O)cc1OC | 4 | . | . | 22* | . | . | 1
COc1ccc(NC(=O)C2(c3ccc(NC(=O)c4ccc(C)cc4)cc3)CCCC2)cc1 | -3 | 2 | 4 | 23* | -7 | 2 | 0
CCc1cc2cc3c(cc2nc1SCC(=O)Nc1cc(C)on1)OCO3 | -5 | . | . | 49* | . | . | -2
CCC(=O)N(C)C[C@H]1Oc2cc(C#Cc3ccccc3)ccc2S(=O)(=O)N([C@H](C)CO)C[C@H]1C | -6 | -16 | -6 | . | -31 | -2 | .
CC(C)(C)Cc1c(-c2cccc(Cl)c2)nc2ccc(Br)cn12 | -10 | -8 | 10 | . | -17 | 9 | .
COc1ccc(NS(=O)(=O)c2ccc(OC)c(NC(=O)CNC(=O)c3ccc(OC)cc3)c2)cc1 | 2 | -15 | -1 | 39* | -11 | 0 | -4
C[C@H]1CN([C@@H](C)CO)C(=O)c2cc(C#CCc3ccccc3)cnc2O[C@@H]1CN(C)C(=O)C1CCOCC1 | 7 | 15 | -1 | . | -1 | 5 | .
COc1cc(N)c(C(O)c2nccc3cc(OC)c(OC)cc23)cc1OC (stereo not drawn) | 11 | 17 | -3 | -17 | 8 | 1 | .
Nc1nc(NCc2ccccc2Cl)n(-c2ccccc2)n1 | 2 | 17 | -1 | 5 | -16 | 6 | .
CC(=O)NCCn1c(SCC(=O)NCc2ccco2)nc2ccccc2c1=O | 6 | . | . | 1 | . | . | .
CSc1nc2ccc3nc(NC(=O)C4COc5ccccc5O4)sc3c2s1 (stereo not drawn) | -7 | . | -3 | 70* | -5 | 6 | -1
Cc1ccc2nc(N(CCN(C)C)C(=O)c3ccc4ccccc4c3)sc2c1 | 3 | . | . | 26* | . | . | 6
Cc1cc(NC(=O)CSc2nc3c(c(=O)n2-c2ccc(Br)cc2)SCC3)no1 | -1 | -26 | . | 42* | . | . | 6
N#C/C(=C/c1cn(-c2ccccc2)nc1-c1cccc(OCc2ccc(F)cc2)c1)C(=O)NCCCn1ccnc1 | . | -5 | . | 35* | . | . | -2
COc1cc2c(cc1OC)-c1cc3ccc4c(c3c[n+]1CC2)OCO4 | -11 | . | -8 | 38* | -437 | . | -22
C[C@@H]1CN([C@H](C)CO)C(=O)c2cc(NC(=O)Nc3cccc4ccccc34)ccc2O[C@@H](C)CCCCO[C@@H]1CN(C)C(=O)C1CCCCC1 | 4 | 4 | -1 | . | 3 | 19 | .
Cn1cc(/C=N/NC(=O)c2cccc([N+](=O)[O-])c2)c2ccccc21 | -2 | 67 | . | 8 | . | . | .
C[C@@H]1CN([C@H](C)CO)C(=O)c2cc(-c3ccc(F)cc3)cnc2O[C@H]1CN(C)C(=O)c1ccccc1F | 4 | -15 | -8 | . | 9 | 0 | .
C[C@H](O)C#Cc1ccc2c(c1)O[C@@H](CN(C)CC1CC1)[C@@H](C)CN([C@@H](C)CO)S2(=O)=O | . | 4 | . | . | . | . | .
COc1ccc(NC(=O)N(C)C[C@H]2OCCCC[C@H](C)Oc3ccc(NS(=O)(=O)c4ccc(F)cc4)cc3C(=O)N([C@@H](C)CO)C[C@@H]2C)cc1 | -1 | -18 | 4 | . | -1 | ? | .

Source: PubChem
